ChEMBL document CHEMBL3988442, “University of Dundee, Small-Polar-MMV Screening Library” (2021)
About 900 (1.7%) of roughly 53,000 compounds showed an effect of 50% or more. What follows is part of a selection rich in strong results, with near analogues and random picks from the rest.

tested on: Mycobacterium tuberculosis; test: Cornell - Phenotypic assay to identify agents that inhibit growth of Mycobacterium tuberculosis; assay type: functional; parameters: scale not given: direction of the effect not stated beside the values; settings: 10 mM as filed; unlikely as a test dose

| SMILES | Percent Effect [%] |
| --- | --- |
| Cc1nn(C)c(=O)c2nn(-c3ccc(F)cc3)c(C)c12 | 2.323 |
| Cc1cs/c(=N/C(=O)c2csc(NCC(C)C)n2)[nH]1 | 104.8 |
| COc1ccccc1C1CC(=O)Nc2nc(N3CCCCC3)sc21 (stereo not drawn) | 102.8 |
| CC[C@@H]1N(Cc2ccsc2)CCC[C@]12CCC(=O)N2C.O=C(O)C(F)(F)F | 2.508 |
| Cc1cc(C2CCCN(C(=O)c3cccnc3)C2)ccn1 (stereo not drawn) | -13.34 |
| CNC(=O)c1cn[nH]c1C1CCN(Cc2cn(C)nc2C)C1 (stereo not drawn) | -22.18 |
| Cc1nc2ccc(C(=O)N3C[C@@H](O)[C@H](N4CCCC4)C3)cc2[nH]1 | 1.956 |
| COc1cc(Oc2cnc3ccccc3n2)ccc1CN1CCCC1 | 89.59 |
| CC(C)Cn1ccc2c(NC(=O)c3n[nH]c4c3CCC4)cccc21 | 50.74 |
| COC(=O)C1=NN2C(=NS(=O)(=O)c3ccccc32)N1 | 46.07 |
| CC(NC(=O)NCc1ccccc1F)(C(=O)O)c1ccco1 (stereo not drawn) | -0.26 |
| COc1cccc([C@@H]2N[C@H](c3nccs3)Cc3ccsc32)c1OC | 50.54 |
| CC(=O)Nc1nc(C(=O)NC(C)c2ccc(C#N)cc2)cs1 (stereo not drawn) | 12.08 |
| Cc1cc(C[C@@H]2COC[C@H]2NCc2ccc(C)c(C)c2)on1.O=C(O)CC(O)(CC(=O)O)C(=O)O | -9.136 |
| COC(=O)C(NC(=O)c1ccc(NC2CC2)nc1)c1ccccc1 (stereo not drawn) | 107 |
| CC1CCN(c2ccc(=O)n(CC(=O)NCCc3ccccc3)n2)CC1 | 45.57 |
| CCOc1cccc2c1OCC(C(=O)NS(=O)(=O)c1ccc(Cl)cc1)=C2 | 104.6983 |
| c1ccc(CCCN2CCCN(c3ncnc4[nH]ccc34)CC2)cc1 | 3.591 |
| COc1ccc(C(=O)NS(C)(=O)=O)cc1-c1ccccc1 | 36.61 |
| CCCn1cc(-c2cc(-c3cnc(OC)nc3)c(C#N)c(N)n2)c(C)n1 | 56.67 |
| CC(C)(C)n1ncc2c(=O)[nH]c(N3CCN(CCO)CC3)nc21 | 21.4 |
| Cc1nc(C)n(CC2CCCCN2CC(=O)NCc2ccccn2)n1 (stereo not drawn) | 18.51 |
| CC(=O)Nc1cc(C2CC2)nn1-c1nc(C)c(C)c(=O)[nH]1 | -29.54 |
| Cc1nn(C)c(Cl)c1CNCc1cccnc1N1CCCCC1.Cl | 10.36 |
| CN(C)[C@@H]1CCN(C(=O)c2cccn2C)[C@H]1Cc1cnn(C)c1.O=C(O)C(F)(F)F | -22.73 |
| O=C(Cn1ccc2ccccc21)N1CCC(Oc2cnccn2)CC1 | 24.96 |

| SMILES | Percent Effect [%] |
| --- | --- |
| Cc1nc(CN2CCCC23CCN(c2nc4ccccc4s2)CC3)co1 | 53.88 |
| COC(=O)[C@H](CCSC)NC(=O)Cn1ccc2c(Cl)cccc21 | 106.6 |
| Cc1cc(C(C)(O)CNC(=O)OC(C)(C)C)c(C)o1 (stereo not drawn) | 14.94 |
| Cc1cc(=O)n(CC(=O)Nc2ccc(Cl)cc2)nc1C | 13.93 |
| O=C(CCc1cccs1)N1CCCC1c1noc(C2CC2)n1 (stereo not drawn) | -0.7961 |
| COc1ccccc1CC(=O)NC(C)c1nc2cccnc2n1C(C)C (stereo not drawn) | -9.677 |
| O=C(CN1CCCC1Cn1cncn1)Nc1nccs1 (stereo not drawn) | 20.94 |
| c1cc2n(n1)CC(CNCc1ccc(OC3CCCCC3)nc1)CN2 (stereo not drawn) | 102.7 |
| COc1ncccc1CNCc1c(C(C)C)nn(C)c1N(C)C | 63.07 |
| O=C(Cc1cccc(O)c1)N1CCCC(O)(CN2CCCC2)CC1 (stereo not drawn) | -1.621 |
| CN(C)c1cc(C2CCCN(S(=O)(=O)C3CCCC3)C2)ccn1 (stereo not drawn) | 15.85 |
| COCCN(C)C[C@H]1C[C@H](CO)CN(C(=O)c2ccn(C)c(=O)c2)C1 | 18.02 |
| Cc1nn(C)cc1CN1CCCC1c1cccc(Nc2nccs2)n1 (stereo not drawn) | 56.13 |
| CC(C(=O)N1CCOCC1)N1CCN(Cc2nccn2C)CC1 (stereo not drawn) | -9.72 |
| O=C(CCSc1ccc2c(c1)OCCO2)NCC1CCS(=O)(=O)C1 (stereo not drawn) | -7.695 |
| CN1CCN([C@@H]2CN(C(=O)c3cc4cccc(F)c4[nH]3)C[C@H]2O)CC1 | 38.63 |
| COC(=O)[C@@H](NC(=O)c1snnc1-c1ccc(OC)cc1)C(C)C | 58.81 |
| Br.Cc1ccccc1OC1CCN(CC(=O)Nc2cnn(C)c2C)CC1 | 6.171 |
| Cc1cc(C)n(C2CN(Cc3noc(C4CC4)n3)C2)n1 | 7.043 |
| CCC1C(=O)NCCN1c1nccc(C)n1 (stereo not drawn) | -0.2663 |
| Cn1nccc1-c1ccc2nc(C3CCN(CC4CC4)CC3)nn2c1.O=C(O)C(F)(F)F.O=C(O)C(F)(F)F | -10.01 |
| Cc1nn(C)cc1C(=O)NCc1csc(C2CC2)n1 | 0.3942 |
| CC(C)c1nc(-c2cc(C(=O)O)c3ccccn23)cs1 | 89.3 |
| COc1ccc(Cl)cc1S(=O)(=O)N(C)CC(N)=O | 28.08 |
| CC(C)NC(=O)N1CCCn2cnc(CO)c2C1.O=C(O)C(F)(F)F | 25.62 |
| COCc1nc(C2CCN(Cc3ncc[nH]3)CC2)no1 | -22.72 |

| SMILES | Percent Effect [%] |
| --- | --- |
| CC(C)Nc1nc(C(=O)Nc2ccccn2)cs1 | 27.58 |
| Cc1nc(N2CCCC2)nc2c1CCN(Cc1ccco1)CC2.O=C(O)C(F)(F)F | 96.95 |
| COc1ccc(CC(=O)Nc2c(C)nc(N3CCOCC3)nc2C)cc1 | 3.579 |
| CC(C)c1cc(C(=O)N[C@@H]2CC[C@@H](Oc3ccccc3)[C@@H]2O)on1 | 75.51 |
| CCN(CC)CCCNCc1cc2cc(C)ccc2[nH]c1=O | 4.422 |
| CN(CCNC(=O)c1cnc(-c2ccccc2)nc1)S(C)(=O)=O | -18.18 |
| O=C(CC1CCCC1)N1CCC(c2noc(-c3ccccn3)n2)CC1 | 12.79 |
| CN(C(=O)Cn1nnnc1C(C)(C)C)c1ccccc1 | -5.466 |
| CC(=O)c1nn(-c2ccccc2Cl)c(C)c1C(C)=O | 14.3 |
| Cc1noc(C)c1CCC(=O)Nc1ccn(C)n1 | -3.564 |
| CN1CCN(C)C(CNC(=O)N(C)Cc2ccc(Cl)c(F)c2)C1 (stereo not drawn) | 12.24 |
| O=C(O)CN1CCOCC(Cc2ccc(Cl)cc2)C1 (stereo not drawn) | -49.54 |
| Cc1nnc(N2CC[C@H](OCC3CC3)[C@@H](Cc3ccccc3)C2)s1.O=C(O)C(F)(F)F | 73.55 |
| C[C@@H](O)CNC(=O)c1nc(Cc2c(Cl)cccc2Cl)no1 | 33.25 |
| O=c1[nH]c2c(-c3ccccn3)nsc2c(=O)n1CC1CCCO1 (stereo not drawn) | -0.9245 |
| CC(C)COC(=O)N1CC(=O)N(CCCc2ccccc2)CC(O)C1 (stereo not drawn) | 6.947 |
| O=C(NCCCOCC1CCCO1)c1cccnc1N1CCOCC1 (stereo not drawn) | -37.06 |
| Nc1nc2nc(C3CCN(C(=O)c4cscn4)C3)ccc2s1 (stereo not drawn) | -97.96 |
| COc1cccc(CN2CCCCCC2c2cccc(C)c2)c1O (stereo not drawn) | 84.28 |
| CC(NC(=O)N1CCN(c2ncccn2)CC1)c1ccc(C#N)cc1 (stereo not drawn) | -12.2 |
| COc1ccccc1C1CC(=O)Nc2c1c(=O)[nH]n2C(C)C (stereo not drawn) | 7.683 |
| Cc1nc(N[C@H]2COC[C@@H]2N2CCCC2)c2cnn(C)c2n1 | 2.791 |
| O=C(O)C(F)(F)F.O=S(=O)(NCC1COCc2c(-c3ccncc3)nnn2C1)C1CC1 (stereo not drawn) | 13.64 |
| O=C(C[S+]([O-])Cc1csc(C2CCCC2)n1)NC1CCCC1 (stereo not drawn) | 8.301 |
| CCc1nnc(CN(C)C(=O)C2CC(=O)N(C3CC3)C2)o1 (stereo not drawn) | 20.13 |
| COC(=O)Nc1cccc(C(=O)N(C)Cc2cccc(O)c2)c1 | 16.47 |

| SMILES | Percent Effect [%] |
| --- | --- |
| Cc1cc(-c2cnc(NCc3ccccn3)nc2C(C)C)on1 | 76.78 |
| N[C@H]1CC[C@@H](n2cc(C(=O)NC3COc4ccccc43)nn2)CC1 (stereo partly drawn) | 8.791 |
| Cc1cc2nc(C(C)C)cc(N3CCC(N(C)C)C3)n2n1 (stereo not drawn) | 32.15 |
| CN(Cc1ccco1)C(=O)Nc1cc(C(F)(F)F)c[nH]c1=O | -17.34 |
| Cc1ccc(CN(CCCn2ccnc2)Cc2cccs2)s1.O=C(O)CC(O)(CC(=O)O)C(=O)O | 40.45 |
| CN1CCCN(c2nc(C3CCCC3)nc3c2cnn3C)CC1 | 65.73 |
| CCN1CCCC(O)(c2nc(C)c(CCOc3ccccc3Cl)s2)CC1 (stereo not drawn) | 12.65 |
| CC(C)OCCC(=O)NS(=O)(=O)N1CCOc2ccccc21 | 29.29 |
| CS(=O)(=O)N1CCC2(CC1)CN(CC1CCOC1)c1ccccc12.O=C(O)C(F)(F)F (stereo not drawn) | 24.53 |
| O[C@@H]1CN(c2cnc3ccccc3n2)CC[C@H]1c1ccc2c(c1)OCO2 | 102.9 |
| CC(C)(C)n1ncc2c(=O)[nH]c(N3CC(O)C3)nc21 | -9.536 |
| Cc1cc(C)c2[nH]c(=O)c(CN3CCCC(O)(CO)C3)cc2c1 (stereo not drawn) | 23.96 |
| Cc1cccc(NC2CCN(C(=O)Nc3cccc4[nH]ccc34)CC2)n1 | 103.5 |
| Cc1cnn(C2CCCN(C(=O)CCCc3ccccn3)C2)c1 (stereo not drawn) | 2.711 |
| O=C(c1ccncc1F)N1CCc2ncnc(-c3ccncc3)c2CC1 | -7.007 |
| CC(=O)N1CC(C(=O)NCCc2ncc(C)s2)C1 | 6.986 |
| Cc1nc(N2CCC(CC(=O)N3CCCC3)CC2)c2cnn(C)c2n1 | 3.468 |
| O=C(O)C(F)(F)F.O=C(O)C(F)(F)F.c1ccc(OC[C@]23COC[C@H]2CN(c2ncccn2)C3)nc1 | 24.67 |
| Cc1cs/c(=N\C(=O)Cn2nc(N3CCOCC3)ccc2=O)[nH]1 | 32.69 |
| COc1cccc(CC(=O)N2CCCC2c2nc(C)c(F)c(O)n2)c1 (stereo not drawn) | -107.1 |
| CC1CCC(NS(=O)(=O)CC(=O)NC2(C(N)=O)CCCC2)CC1 (stereo not drawn) | -11.11 |
| OC(CN1CCC(c2ccn[nH]2)CC1)c1ccccc1F (stereo not drawn) | 11.88 |
| CNc1[nH]nc(N)c1C(=O)Nc1ccccc1 | -18.4 |
| Cn1nc(CN2CCCC2)c2c1CN(c1cnccn1)CC2.O=C(O)C(F)(F)F.O=C(O)C(F)(F)F | -1.06 |
| O=C(c1cc(-c2cccs2)on1)N1CCCCC1Cn1cccn1 (stereo not drawn) | 6.3 |
